Laboratory results reported in PubChem BioAssay.
Several values for one entry are separate records, joined by “and”; a condition that tells them apart may be missing. Identical values can stand only once. Activity calls are given as the source filed them.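 The calls were made as follows, unless noted: active = thallium flux through the channel raised or lowered by more than 3 SD from vehicle-only wells, actives on both sides; inactive = the rest.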

Assays:
[1] = compounds altering circadian rhythm period length – cell-based, LOPAC library, luminescence reporter (AID 2774; call rule not given here;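 also: values are relative to mean of DMSO wells on each plate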); settings: circadian reporter cells, at 7 µM, actives lie on both sides
[2] = compounds altering viability of human ES cells (AID 493140; call rule not given here;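 also: cells exposed to compounds for four days before counting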); settings: human embryonic stem cell survival screen; stronger effect = higher value
[3] = P. berghei load reduction in hepatocytes – cell-based, HepG2, luciferase luminescence, HepG2 viability, primary screen (AID 624349; in the data active = parasite load remaining mostly below about 12%, no sharp cut-off; inactive = mostly above about 10%;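 also: 100% = mean of DMSO negative control wells on the same plate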); settings: P. berghei liver stage in HepG2, luciferase luminescence, concentration not given here; parasite load remaining: stronger effect = lower value; viability: measured here: HepG2 viability without parasites
[4] = tested on: Hepatitis C virus NS3 helicase; assay: blockers of NS3h binding to ssDNA – biochemical, fluorescence polarization, LOPAC1280 library, primary screen (AID 687035; in the data active = inhibition above about 37%); settings: Purified HCV NS3 helicase, Cy5-dT15 ssDNA binding fluorescence polarization; stronger effect = higher value; concentration not given here
[5] = compounds altering Cy5-DNA-NS3h complex signal – biochemical, LOPAC1280, artefact control for HCV NS3 helicase inhibitor project (AID 687037; call rule not given here); settings: Cy5-DNA-NS3h complex fluorescence interference counterscreen
[6] = signal quenchers or enhancers, Cy5 substrate/SSB – biochemical, NIH Clinical Collection, E. coli SSB, artefact control for HCV NS3 helicase inhibitor project (AID 743268; call rule not given here); settings: Cy5-oligo bound E. coli SSB, fluorescence interference
[7] = tested on: Hepatitis C virus NS3 helicase; assay: blockers of NS3h binding to DNA – biochemical, fluorescence polarization, NIH Clinical Collection, primary screen (AID 743270; call rule not given here); settings: NS3 helicase binding to Cy5-dT15 DNA, stronger effect = higher value, concentration not given here
[8] = biological target: Single-stranded DNA-binding protein (Escherichia coli (strain K12)) (UniProt P0AGE0); assay: SSB-ssDNA binding inhibitors – biochemical, fluorescence polarization, NIH Clinical Collection, counter-screen for HCV NS3 helicase inhibitor project (AID 743271; in the data active = inhibition above about 28%); settings: E. coli SSB-DNA binding, stronger effect = higher value, concentration not given here
[9] = compounds distorting NS3 helicase fluorescence signal – biochemical, NIH Clinical Collection, artefact control for HCV NS3 helicase inhibitor project (AID 743272; call rule not given here;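 also: HCV NS3 helicase with a Cy5 labelled single stranded DNA probe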); settings: fluorescence interference counterscreen, HCV NS3 helicase assay; stronger effect = lower value
[10] = tested on: Neuropilin-2 / VEGF-C interaction (human); assay: small molecules blocking Neuropilin-2/VEGF-C interaction – biochemical, microplate binding format, z-score (AID 743281; call rule not given here); settings: microplate NRP2/VEGF-C binding assay; stronger effect = lower value
[11] = Wnt pathway potentiators raising nuclear beta-catenin – imaging, WNT3A-conditioned medium, mouse C2C12, NPC library, primary screen (AID 1117326; in the data active = nuclear beta-catenin stimulation mostly above about 4.2%, no sharp cut-off; inactive = mostly below about 10%); settings: stronger effect = higher value
[12] = stimulators of insulin release from INS-1E, primary screen, cell-based, 5 mM glucose, NPC library (AID 1117329;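 active = compound raises insulin release from rat beta cells at 5 mM glucose, no numeric limit stated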); settings: rat INS-1E insulin secretion, at 10 µM, stronger effect = higher value
[13] = growth inhibition of GSK3B-pretreated HCT116 cells – cell-based, CellTiter-Glo, 0.2 to 20 µM (AID 1117336;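 active = compounds lowering colon cancer cell viability after pretreatment blocking the GSK3B kinase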); settings: HCT116 viability after GSK3B inhibitor, at 20 µM, stronger effect = higher value
[14] = inhibition of endothelial tube formation, primary screen, imaging, VEGF stimulated, CD31 staining, tube area, NPC library (AID 1117340;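 active = compound that reduces growth-factor-driven endothelial tube area in a mixed cell culture, no cutoff stated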); settings: VEGF-stimulated ADSC/ECFC co-culture, at 10 µM, stronger effect = higher value
[15] = GLP1 release stimulators, primary, NCI-H716, NPC library (AID 1117341;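 active = compound raises GLP1 secretion from the human gut endocrine cells, with no numeric limit stated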); settings: NCI-H716 cells, at 10 µM, stronger effect = higher value
[16] = HCT116 colon cancer cell growth inhibition, primary screen, CellTiter-Glo luminescence, NPC library (AID 1117342;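 active = compounds that lower survival of HCT116 colon cancer cells in the luminescence readout, no numeric limit stated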); settings: at 20 µM (top of the series)
[17] = reduced SW480 viability measured with CellTiter-Glo, NPC library, primary (AID 1117343;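 active = compounds that lower viability of the colon cancer cells in the luminescence readout, with no numeric limit stated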); settings: CellTiter-Glo luminescence; at 20 µM (top of the series)
[18] = NPC library primary testing for decreased DLD-1 cell viability via CellTiter-Glo (AID 1117346;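 active = compounds that lower survival of DLD-1 colon cancer cells in the luminescence readout, no cutoff given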); settings: DLD-1 viability, CellTiter-Glo luminescence; at 20 µM (top of the series)
[19] = biological target: 6-phosphogluconate dehydrogenase, decarboxylating (Homo sapiens) (UniProt P52209); assay: inhibition of human phosphogluconate dehydrogenase – biochemical, recombinant enzyme, NADPH absorbance, primary screen (AID 1159550;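 active = at least 20% inhibition of 6-phosphogluconate dehydrogenase activity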); settings: recombinant 6PGD, NADPH absorbance 341 nm; at 10 µM; stronger effect = higher value
[20] = modulation of C. elegans fzo-1 (AID 1259413; call rule not given here;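 also: fzo-1 mutant C. elegans worms in liquid wells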); settings: C. elegans fzo-1 modulator screen, mean read-out; stronger effect = higher value
[21] = EMT-state selective cytotoxicity in co-culture – imaging, PC-3E GFP, TEM4-18 mCherry, primary screen (AID 1345086;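 active = compounds killing one labelled cell type while sparing the other, by normalised counts and ratio limits, not self-fluorescent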;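 also: cells exposed to compound for 72 h before imaging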;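 as to red/green cell ratio (normalised): normalised mesenchymal count divided by normalised epithelial count so high means epithelial killing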); settings: PC-3E GFP / TEM4-18 mCherry co-culture, imaging cell counts, at 1 µM
[22] = tested on: Aerobactin synthetase IucA (Klebsiella pneumoniae); assay: inhibition of K. pneumoniae IucA enzyme – biochemical, Tocris library, absorbance (AID 1345561; call rule not given here;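 also: 100% = enzyme without compound and 0% = no enzyme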); settings: purified IucA enzyme assay, absorbance (OD) read-out; stronger effect = lower value;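 tested at 8 µM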
[23] = blockers of cellular phospholipid synthesis – cell-based, LOPAC library, screen 4, primary screen (AID 1347384; call rule not given here); settings: animal cells, phospholipid biosynthesis inhibition screen; at 10 µM
[24] = MELAS cybrid and Rieske KO viability enhancers – cell-based, MELAS cybrids, Rieske KO mouse fibroblasts, CellTiter-Glo, primary screen (AID 1508586;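 active = mean z-score across replicates of 1.96 or higher in either the MELAS or the Rieske mutant cell line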;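 also: z relative to plate mean and SD of compound and empty wells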); settings: low glucose
[25] = biological target: NAD(+) hydrolase SARM1 (Homo sapiens) (UniProt Q6SZW1); assay: blocking NAD cleavage by SARM1 SAM-TIR – cell lysate, NAD-Glo luminescence (AID 1508614;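 active = compound whose remaining NAD level is above about 45 nM, limit read from the data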;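 also: higher remaining NAD means stronger inhibition of SARM1 NADase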); settings: SAM-TIR HEK293T lysate NADase, at 1 µM, stronger effect = higher value
[26] = biological target: Mitogen-activated protein kinase 7 (Homo sapiens) (UniProt Q13164); assay: Gal4-ERK5 driven luciferase induction – cell-based, HTS, primary screen (AID 1508626;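 active = luciferase signal above three times the same-plate solvent-only control wells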;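 also: luciferase driven by Gal4-ERK5 fusion binding five Gal4 sites before minimal TATA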); settings: HeLa Gal4-ERK5 transactivation, 18 h, at 5 µM, stronger effect = higher value
[27] = galactose survival enhancers in mitochondrial complex I cybrids – cell-based, galactose medium, ATP luminescence, primary screen (AID 1645843;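 active = z-score of at least 1.8 in each of two replicates, scored against plate mean and spread of sample wells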;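 also: positive z means more ATP and so rescue of galactose-driven cybrid death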); settings: complex I mutant cybrid cells, 72 h, stronger effect = higher value
F380Y = assay: BK channel mutant inhibitors and activators – cell-based, U2OS BacMam, thallium flux, beta subunits, selectivity assay, profiling panel (AID 1259406); settings: U2OS BacMam BK variants, at 30 µM;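 also: initial slope of Thallos dye fluorescence rise after thallium is added; log ratio against the mean of 0.3% DMSO vehicle wells on the same plate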
F380Y/beta2Delta = assay: as above; settings: U2OS BacMam BK variants, at 30 µM
[28] = biological target: Calcium-activated potassium channel subunit alpha-1 (Homo sapiens) + Leucine-rich repeat-containing protein 26 (Homo sapiens) (UniProt Q12791+Q2I0M4); assay: as above; settings: U2OS BacMam BK variants, F380Y/Slo1WT/gamma1, at 30 µM
R275C = assay: as above; settings: U2OS BacMam BK variants, at 30 µM
R275C/beta1 = assay: as above; settings: U2OS BacMam BK variants, at 30 µM
R275C/beta2Delta = assay: as above; settings: U2OS BacMam BK variants, at 30 µM
[29] = viability loss with induced miR-34 in A549 – imaging, A549 dox-inducible miR-34, nuclei and caspase counts, primary screen (AID 1347080;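 active = compounds whose cell count with miR-34 switched on is under 0.7 times the count with it off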); settings: A549 miR-34 inducible, Hoechst nuclei count, 48 h
F380Y/beta1 = assay: BK channel mutant inhibitors and activators – cell-based, U2OS BacMam, thallium flux, beta subunits, selectivity assay, profiling panel (AID 1259406); settings: U2OS BacMam BK variants, at 30 µM;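 also: initial slope of Thallos dye fluorescence rise after thallium is added; log ratio against the mean of 0.3% DMSO vehicle wells on the same plate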
F380Y/beta4 = assay: as above; settings: U2OS BacMam BK variants, at 30 µM
R275C/beta4 = assay: as above; settings: U2OS BacMam BK variants, at 30 µM
R275C/Slo1WT/beta2 = assay: as above; settings: U2OS BacMam BK variants, at 30 µM
[30] = MELAS cybrid survival, CellTiter-Glo 48 h, stronger effect = higher value
[31] = Rieske KO mouse fibroblast survival, CellTiter-Glo 72 h

Mitogen-activated protein kinase 7 (Homo sapiens), sequence (Q13164 whole entry, looked up, the tested form may be a part): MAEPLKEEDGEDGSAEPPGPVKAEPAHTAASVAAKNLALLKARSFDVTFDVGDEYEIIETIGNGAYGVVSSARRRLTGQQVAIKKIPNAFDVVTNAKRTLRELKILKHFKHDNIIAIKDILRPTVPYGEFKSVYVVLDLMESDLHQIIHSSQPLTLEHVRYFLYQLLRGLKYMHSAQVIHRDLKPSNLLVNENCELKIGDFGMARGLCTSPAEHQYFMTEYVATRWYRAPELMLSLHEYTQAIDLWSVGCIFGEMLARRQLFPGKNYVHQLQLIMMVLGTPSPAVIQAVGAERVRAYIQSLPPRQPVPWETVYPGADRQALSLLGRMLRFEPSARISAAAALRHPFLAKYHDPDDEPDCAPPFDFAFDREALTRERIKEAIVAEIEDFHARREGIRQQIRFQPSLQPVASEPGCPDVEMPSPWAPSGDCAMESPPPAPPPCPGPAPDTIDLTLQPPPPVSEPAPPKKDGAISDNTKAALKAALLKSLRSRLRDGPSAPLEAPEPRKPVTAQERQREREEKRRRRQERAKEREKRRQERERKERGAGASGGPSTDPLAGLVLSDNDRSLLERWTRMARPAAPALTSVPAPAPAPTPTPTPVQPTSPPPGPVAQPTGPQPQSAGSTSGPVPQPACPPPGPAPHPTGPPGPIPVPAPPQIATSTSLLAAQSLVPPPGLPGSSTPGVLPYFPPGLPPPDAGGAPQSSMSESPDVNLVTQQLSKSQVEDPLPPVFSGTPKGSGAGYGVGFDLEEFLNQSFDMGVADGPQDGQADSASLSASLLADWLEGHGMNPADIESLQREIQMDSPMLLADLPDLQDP
NAD(+) hydrolase SARM1 (Homo sapiens), sequence (Q6SZW1 whole entry, looked up, the tested form may be a part): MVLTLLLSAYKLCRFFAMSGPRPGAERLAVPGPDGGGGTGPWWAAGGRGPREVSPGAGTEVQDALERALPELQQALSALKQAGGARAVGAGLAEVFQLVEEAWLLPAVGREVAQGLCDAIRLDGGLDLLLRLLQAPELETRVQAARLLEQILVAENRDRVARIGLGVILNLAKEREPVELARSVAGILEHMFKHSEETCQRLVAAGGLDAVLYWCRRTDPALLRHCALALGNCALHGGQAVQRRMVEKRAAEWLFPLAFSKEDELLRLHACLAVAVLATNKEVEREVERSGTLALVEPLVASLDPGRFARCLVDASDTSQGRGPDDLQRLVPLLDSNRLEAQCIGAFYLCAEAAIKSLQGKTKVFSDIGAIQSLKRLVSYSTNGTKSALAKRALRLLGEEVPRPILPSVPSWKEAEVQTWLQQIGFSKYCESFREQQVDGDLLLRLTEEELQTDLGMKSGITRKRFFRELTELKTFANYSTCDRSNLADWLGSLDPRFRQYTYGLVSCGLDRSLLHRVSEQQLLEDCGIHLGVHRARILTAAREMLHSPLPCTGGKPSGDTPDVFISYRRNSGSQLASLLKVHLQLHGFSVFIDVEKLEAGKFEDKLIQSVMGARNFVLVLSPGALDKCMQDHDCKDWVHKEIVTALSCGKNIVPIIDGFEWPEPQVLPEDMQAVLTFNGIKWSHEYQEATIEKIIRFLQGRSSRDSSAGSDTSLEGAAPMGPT
6-phosphogluconate dehydrogenase, decarboxylating (Homo sapiens), sequence (P52209 whole entry, looked up): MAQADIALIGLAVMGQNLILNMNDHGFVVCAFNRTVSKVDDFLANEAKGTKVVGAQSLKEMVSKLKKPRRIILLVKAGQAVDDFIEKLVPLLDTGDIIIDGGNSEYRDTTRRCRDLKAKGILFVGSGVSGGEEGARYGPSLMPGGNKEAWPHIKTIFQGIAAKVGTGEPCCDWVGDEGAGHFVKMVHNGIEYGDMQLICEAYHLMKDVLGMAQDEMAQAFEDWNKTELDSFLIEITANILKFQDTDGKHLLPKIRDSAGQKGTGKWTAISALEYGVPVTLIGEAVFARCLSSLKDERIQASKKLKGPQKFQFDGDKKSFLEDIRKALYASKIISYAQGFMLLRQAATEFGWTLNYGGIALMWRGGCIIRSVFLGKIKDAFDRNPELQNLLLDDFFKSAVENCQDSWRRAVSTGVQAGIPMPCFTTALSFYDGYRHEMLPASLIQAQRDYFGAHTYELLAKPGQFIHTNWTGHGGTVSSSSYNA
Calcium-activated potassium channel subunit alpha-1 (Homo sapiens) + Leucine-rich repeat-containing protein 26 (Homo sapiens), sequence (Q2I0M4 whole entry, looked up, one chain of several): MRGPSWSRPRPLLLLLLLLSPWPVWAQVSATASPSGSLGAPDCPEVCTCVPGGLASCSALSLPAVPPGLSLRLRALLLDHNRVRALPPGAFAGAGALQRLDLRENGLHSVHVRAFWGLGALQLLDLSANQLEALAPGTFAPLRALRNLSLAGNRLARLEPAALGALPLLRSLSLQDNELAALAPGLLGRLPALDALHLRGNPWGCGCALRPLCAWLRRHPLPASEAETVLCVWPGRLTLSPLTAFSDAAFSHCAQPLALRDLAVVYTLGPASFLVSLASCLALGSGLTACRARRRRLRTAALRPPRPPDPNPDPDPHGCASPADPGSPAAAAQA

COc1ccccc1N1CCN(CCCNc2cc(=O)n(C)c(=O)n2C)CC1
0.91: normalised cell number ([21]; measured here: epithelial PC-3E GFP cell survival)
inactive: period change [1] 0.18 h | survival [2] 5.83 | parasite load remaining [3] 53.4% and 119% and 80.7% | inhibition [4] -4% | fluorescence ratio (interference) [5] 1 | fluorescence ratio [6] 0.99 | inhibition [7] -2.77% | inhibition [8] -1.64% | fluorescence ratio [9] 0.96 | z-score [10] -0.551 | nuclear beta-catenin stimulation ([11]; at 10 µM) 4.3% | insulin secretion stimulation [12] 1.1% | viability decrease [13] 1.1% | tube area decrease [14] 1% | GLP1 secretion stimulation [15] -0.1% | inhibition of viability [16] 10.8% | viability decrease (inhibition) [17] -11.2% | viability decrease (inhibition) [18] -9.9% | inhibition [19] -3.41% | mean signal [20] 262 | red/green cell ratio (normalised) ([21]; actives lie on both sides, counts scaled to control wells, 1 = unselective) 1.12 | remaining activity [22] 103% | outcome [23] | z-score [24, 30] -0.289 and 0.285 | remaining NAD [25] 10 nM | luciferase signal [26] 40 AU | z-score [27] 0.56 and 1 and -0.025 | log fold change Tl+ flux (F380Y) -0.0416 | log fold change Tl+ flux (F380Y/beta2Delta) -0.00368 | log fold change Tl+ flux [28] -0.00786 | log fold change Tl+ flux (R275C) -0.0421 | log fold change Tl+ flux (R275C/beta1) 0.0413 | log fold change Tl+ flux (R275C/beta2Delta) 0.0288
95.1% and 83.4% and 78.9%: viability [3]
1.01: normalised cell number ([21]; measured here: mesenchymal TEM4-18 mCherry cell survival)
0.2%: nuclear beta-catenin stimulation ([11]; stimulation, at 2 µM)
0.041 and 0.0737: z-score [24, 31]

CC(=O)S[C@@H]1CC2=CC(=O)CC[C@]2(C)[C@H]2CC[C@@]3(C)[C@@H](CC[C@@]34CCC(=O)O4)[C@H]12
0.325 and -0.236: z-score [24, 31]
1.96 and 1.1 and 1.66: fold change ([29]; measured here: relative caspase fold change +Dox/-Dox)
2.4%: nuclear beta-catenin stimulation ([11]; stimulation, at 2 µM)
9050 and 8450 and 9710: cell count ([29]; measured here: total cells without miR-34 induction)
8520 and 7420 and 8230: cell count ([29]; measured here: total cells with miR-34 induction, stronger effect = lower value)
inactive: survival [2] 17.9 | fluorescence ratio [6] 0.99 | inhibition [7] -3.18% | inhibition [8] -0.48% | fluorescence ratio [9] 0.9 | nuclear beta-catenin stimulation ([11]; at 10 µM) 4.4% | insulin secretion stimulation [12] -2% | viability decrease [13] -2% | tube area decrease [14] 17% | GLP1 secretion stimulation [15] 2.4% | inhibition of viability [16] 28.7% | viability decrease (inhibition) [17] 41.7% | viability decrease (inhibition) [18] 26.4% | inhibition [19] 14.1% | fold change ([29]; stronger effect = lower value, cell number ratio, induced over uninduced) 0.941 and 0.878 and 0.848 | z-score [24, 30] 0.887 and 0.469 | remaining NAD [25] 10 nM | luciferase signal [26] 56 AU | z-score [27] -0.25 and 0.65 | log fold change Tl+ flux (F380Y) -0.00371 | log fold change Tl+ flux (F380Y/beta1) 0.0461 | log fold change Tl+ flux (F380Y/beta2Delta) -0.0301 | log fold change Tl+ flux (F380Y/beta4) -0.0243 | log fold change Tl+ flux [28] 0.0238 | log fold change Tl+ flux (R275C) 0.0437 | log fold change Tl+ flux (R275C/beta1) 0.0449 | log fold change Tl+ flux (R275C/beta2Delta) 0.0485 | log fold change Tl+ flux (R275C/beta4) 0.0567 | log fold change Tl+ flux (R275C/Slo1WT/beta2) 0.0564
